According to PubChem BioAssay:

Experiment: small molecules captured by biotinylated probe aFGF10 – biochemical, small-molecule microarray, fluorescence 635/667, stem cell growth factor project, primary screen (AID 1071);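 further: score merges 667 nm spot intensity and signal to noise from triplicate slides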
Conditions: higher = more signal

Row | Structure (SMILES) | composite z-score
1 | COc1ccc(COC(=O)NN=C2C[C@@H](O)[C@@H](O)[C@@H]3[C@@H]4C(=O)N(C[C@@H]5CCCO5)C(=O)[C@@H]4CC[C@H]23)cc1 | -0.302
2 | CCOC(=O)[C@H](Cc1ccccc1)NC(=O)CCC1CC(OC(=O)NCCc2ccc(F)cc2)CC2(CCCC(COC(=O)NCCC(C)C)O2)O1 (stereo partly specified) | -0.409
3 | COC(=O)CC=C[C@@H](C)[C@@H](C=NOC[C@@H](O)[C@H]1O[C@@H]2OC(C)(C)O[C@@H]2[C@H]1O)OC | 0.197
4 | C[C@]12CCC3c4ccc(OCC5CO5)cc4CCC3C1CC[C@@H]2O (stereo partly specified) | 0.381
5 | CCOC(=O)CCN1C(=O)[C@H]2[C@H]3[C@H](O)[C@H](O)CC(=NO[C@@H]4O[C@H](CO)[C@@H](O)[C@H](O)[C@H]4O)[C@@H]3CC[C@H]2C1=O | 1.04
6 | CC(CCN1CCCCc2nc(C)c(C)cc21)=NO[C@H](C)c1cn([C@@H]2COC[C@H]2O)nn1 | 0.517
7 | COc1ccc(COC(=O)NN=C2C[C@@H](O)[C@@H](O)[C@@H]3[C@@H]4C(=O)N(c5cccc(Oc6ccccc6)c5)C(=O)[C@@H]4CC[C@H]23)cc1 | 0.0478
8 | CC=CC1=C(CO)[C@H](O)[C@H]2O[C@H]2[C@@H]1O | 0.192
9 | CC1(C)O[C@H]2OC([C@H](O)CON3C(=O)c4ccccc4C3=O)[C@H](O)[C@H]2O1 (stereo partly specified) | 0.0685
10 | CCOC(=O)NN=C1C[C@@H](O)[C@@H](O)[C@@H]2[C@@H]3C(=O)N(CC)C(=O)[C@@H]3CC[C@H]12 | 0.389
11 | CC(=O)OC[C@H]1O[C@@H](ON=C(C)CCC(=O)OC[C@H]2O[C@H](C#Cc3ccccc3)C=C[C@@H]2Oc2ccc(C)cc2)[C@H](OC(C)=O)[C@@H](OC(C)=O)[C@@H]1OC(C)=O | 1.12
